hcDAF12 agonist: activators of H. contortus DAF-12 nuclear receptor. AID 652067. HEK293 hcDAF-12 lit1-tk-luc reporter, luminescence; 0% DMSO, 100% Δ7-dafachronic acid. activation, % at 6.8 µM. 370,000 compounds, 1.4% hits;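 active means activation above the mean of all tested compounds plus 3 SD, cut at about 5.5% in these data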
ssDAF-12 act: activators of S. stercoralis DAF-12 nuclear receptor; activation, % at 6.8 µM; 370,000 compounds, 1% hits; HEK293 ssDAF-12/GRIP1 lit1-tk-luc reporter, luminescence; % of 3 µM dafachronic acid response;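 active means activation above the mean over all tested compounds plus 3 SD, cut at about 0.9% in these data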
hgDAF-12 ag: activates the H. glycines DAF-12 receptor ligand-binding domain; HEK293 GAL4-hgDAF12 UAS-luciferase reporter, agonist luminescence; normalized to butyrate control; activation, % at 6.8 µM; 370,000 compounds, 1.8% hits;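 active means activation above a cutoff set at the mean of all screened compounds plus 3 SD, cut at about 10% in these data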
AHR act: activators of human aryl hydrocarbon receptor; AHR-responsive luciferase reporter cells, luminescence; 320,000 compounds, 2.5% hits; activation, % at 5 µM; P35869; in the data active means activation above about 47%
DAX1 inh-1: inhibitors of DAX1 repression of SF-1 activated StAR promoter | 370,000 compounds, 1.1% hits | inhibition, % at 6.8 µM | HEK293T StAR-luciferase reporter, SF-1/DAX-1 repression relief | AID 652010;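 active means inhibition above the mean over all tested compounds plus 3 SD, cut at about 3.6% in these data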;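 further: higher inhibition means more luminescence from relief of DAX-1 repression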
DAX1 inh-2: NR0B1 (DAX1) inhibition; P51843; HEK293 Gal4-DAX1 luciferase reporter, luminescence; inhibition, % at 6.75 µM; 340,000 compounds, 0.99% hits;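 active means inhibition above the mean over all tested compounds plus 3 SD, cut at about 4.2% in these data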;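 further: inhibition shows as a rise in luminescence from relieved DAX1 repression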
LXRb hcDAF ctr: LXR-beta agonism as hcDAF-12 counter-screen; shares compounds with hcDAF12 agonist; HEK293 Gal4-LXR tk-luc reporter, luminescence, 24 h; normalized: DMSO 0%, positive control 100%; activation, % at 6.8 µM; 3,400 tested, under 10 active; AID 743027;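 active means mean percent activation of the reporter above a cutoff set as the average over tested compounds plus their standard deviation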
Target sequence (P55055 whole entry, looked up, the tested form may be a part): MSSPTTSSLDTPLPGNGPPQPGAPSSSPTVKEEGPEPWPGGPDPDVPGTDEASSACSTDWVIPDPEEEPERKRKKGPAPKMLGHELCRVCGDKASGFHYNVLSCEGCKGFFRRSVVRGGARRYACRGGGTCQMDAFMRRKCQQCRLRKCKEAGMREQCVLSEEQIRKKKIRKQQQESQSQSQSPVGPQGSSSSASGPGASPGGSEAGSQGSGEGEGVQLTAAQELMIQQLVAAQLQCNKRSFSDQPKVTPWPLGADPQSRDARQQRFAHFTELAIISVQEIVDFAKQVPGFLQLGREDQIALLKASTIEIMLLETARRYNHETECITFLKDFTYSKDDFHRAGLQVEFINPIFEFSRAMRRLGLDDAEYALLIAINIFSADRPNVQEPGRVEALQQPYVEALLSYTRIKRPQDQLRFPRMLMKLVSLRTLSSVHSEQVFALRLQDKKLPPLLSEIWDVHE
hcDAF12 ag: confirmation of H. contortus DAF-12 agonists; shares compounds with hcDAF12 agonist; HEK293 hcDAF-12 lit1-tk-luc reporter, luminescence; % of Δ7-dafachronic acid response; activation, % at 6.8 µM; 3,400 compounds, 61% hits; AID 743032;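 active means mean activation across triplicate tests above the threshold derived from the earlier primary screen, cut at about 5.5% in these data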
Numbers stand for hits. A selection: hits, their analogues and other compounds. The true share with any hit is near 5.7%.

`Cc1cc(S(=O)(=O)NC(C)c2nnc3ccccn23)ccc1Br` (stereo not given) gave hcDAF12 agonist inactive, ssDAF-12 act inactive, hgDAF-12 ag inactive, AHR act inactive, DAX1 inh-1 inactive and DAX1 inh-2 inactive.
Screening CC(C)CNC(=S)NC1CC2CCC(C1)N2Cc1ccccc1 (stereo not given) returned hcDAF12 agonist 6.8, ssDAF-12 act inactive, hgDAF-12 ag inactive, AHR act inactive, DAX1 inh-1 inactive, DAX1 inh-2 inactive, LXRb hcDAF ctr inactive and hcDAF12 ag inactive.
For O=C(Nc1ccccc1N1CCCC1)c1cc2ccccc2o1 the results were hcDAF12 agonist 7.5, ssDAF-12 act 1.9, hgDAF-12 ag 12.2, AHR act inactive, DAX1 inh-1 inactive, DAX1 inh-2 inactive, LXRb hcDAF ctr inactive and hcDAF12 ag 6.7.
For O=C1N=C(N2CCOCC2)SC1=Cc1ccco1 the results were hcDAF12 agonist inactive, ssDAF-12 act inactive, hgDAF-12 ag inactive, DAX1 inh-1 inactive and DAX1 inh-2 inactive.
CC(=O)Oc1c(Br)cc(N(C(C)=O)S(=O)(=O)c2ccccc2)c2ccccc12 was read as hcDAF12 agonist 12.4, ssDAF-12 act inactive, hgDAF-12 ag inactive, AHR act 47.6, DAX1 inh-1 inactive, DAX1 inh-2 inactive, LXRb hcDAF ctr inactive and hcDAF12 ag inactive.
`O=C(NC1CCC(O)CC1)c1ccc(-c2ccc(Cl)cc2)o1` (stereo not given) gave hcDAF12 agonist inactive, ssDAF-12 act inactive, hgDAF-12 ag inactive, AHR act inactive, DAX1 inh-1 inactive and DAX1 inh-2 inactive.
`Cc1ccc2oc(/N=C(\N)NC(=O)C3CC3)nc2c1` gave hcDAF12 agonist 6.6, ssDAF-12 act inactive, hgDAF-12 ag inactive, AHR act inactive, DAX1 inh-1 inactive, DAX1 inh-2 inactive, LXRb hcDAF ctr inactive and hcDAF12 ag 7.0.
Cc1ccc(-c2cc(C(=O)n3cnc4ccccc43)c3ccccc3n2)cc1C was read as hcDAF12 agonist 8.1, ssDAF-12 act 1.5, hgDAF-12 ag inactive, AHR act inactive, DAX1 inh-1 inactive, DAX1 inh-2 inactive, LXRb hcDAF ctr inactive and hcDAF12 ag inactive.
`CCCCOC(=O)Nc1ccc(C(C)C)cc1` gave hcDAF12 agonist inactive, ssDAF-12 act inactive, hgDAF-12 ag inactive, AHR act inactive, DAX1 inh-1 inactive and DAX1 inh-2 inactive.
For Cc1ccc(Nc2nnc(SC/C(O)=C(\C#N)c3nc4ccccc4[nH]3)s2)c(C)c1 the results were hcDAF12 agonist 9.4, ssDAF-12 act inactive, hgDAF-12 ag inactive, AHR act 55, DAX1 inh-1 inactive, DAX1 inh-2 inactive, LXRb hcDAF ctr inactive and hcDAF12 ag inactive.
COc1cccc(NC(=O)n2ncc3c(C)cccc32)c1 was read as hcDAF12 agonist 13.3, ssDAF-12 act 1.8, hgDAF-12 ag 16.9, AHR act inactive, DAX1 inh-1 inactive, DAX1 inh-2 inactive, LXRb hcDAF ctr inactive and hcDAF12 ag 13.5.
For COc1ccccc1Nc1ncc(-c2cccs2)s1 the results were hcDAF12 agonist 10.7, ssDAF-12 act 1.3, hgDAF-12 ag inactive, AHR act inactive, DAX1 inh-1 inactive, DAX1 inh-2 inactive, LXRb hcDAF ctr inactive and hcDAF12 ag 15.1.
For CCCC(=O)Nc1ccc(-c2nc3cc(C)ccc3o2)cc1 the results were hcDAF12 agonist 12, ssDAF-12 act 1.7, hgDAF-12 ag 13, AHR act inactive, DAX1 inh-1 3.9, DAX1 inh-2 inactive, LXRb hcDAF ctr inactive and hcDAF12 ag 8.4.
COc1ccccc1-c1sc2ccccc2c1-c1ccc2c(c1)OCO2 was read as hcDAF12 agonist inactive, ssDAF-12 act inactive, hgDAF-12 ag inactive, AHR act inactive, DAX1 inh-1 inactive and DAX1 inh-2 inactive.
For O=C1c2ccccc2C(=O)N1CCCCON1C(=O)c2ccccc2C1=O the results were hcDAF12 agonist inactive, ssDAF-12 act inactive, hgDAF-12 ag inactive, AHR act inactive, DAX1 inh-1 inactive and DAX1 inh-2 inactive.
For CC(C)(C)n1ncc2c(=O)n(Cc3cccc(Cl)c3)cnc21 the results were hcDAF12 agonist inactive, ssDAF-12 act inactive, hgDAF-12 ag inactive, AHR act inactive, DAX1 inh-1 inactive and DAX1 inh-2 inactive.
c1ccc(-c2csc(Nc3ncccn3)n2)cc1 was read as hcDAF12 agonist inactive, ssDAF-12 act inactive, hgDAF-12 ag inactive, AHR act inactive, DAX1 inh-1 inactive and DAX1 inh-2 inactive.
For c1ccc2c(c1)Cn1nnnc1-2 the results were AHR act inactive and DAX1 inh-2 inactive.
For CCc1noc(C)c1C(=O)Nc1nc(-c2cc(C)ccc2C)c(C)s1 the results were hcDAF12 agonist inactive, ssDAF-12 act inactive, hgDAF-12 ag inactive, AHR act inactive, DAX1 inh-1 inactive and DAX1 inh-2 inactive.
Screening CC(=NCc1ccco1)c1c(C)[nH]n(-c2nc3ccccc3s2)c1=O returned hcDAF12 agonist inactive, ssDAF-12 act inactive, hgDAF-12 ag inactive, AHR act inactive, DAX1 inh-1 inactive and DAX1 inh-2 inactive.
COc1ccc(Cn2nnc(C(=O)Nc3ccc(F)cc3)c2N)cc1 was read as hcDAF12 agonist inactive, ssDAF-12 act inactive, hgDAF-12 ag inactive, AHR act inactive, DAX1 inh-1 inactive and DAX1 inh-2 inactive.
For Nc1nn2cc(-c3ccc(Br)cc3)nc2c2ccccc12 the results were hcDAF12 agonist 11, ssDAF-12 act 1.6, hgDAF-12 ag inactive, AHR act 65, DAX1 inh-1 inactive, DAX1 inh-2 inactive, LXRb hcDAF ctr inactive and hcDAF12 ag 14.
`C=CCOC(=O)N1CCC(NS(=O)(=O)c2ccc3c(c2)CCN3C(C)=O)CC1` gave hcDAF12 agonist inactive, ssDAF-12 act inactive, hgDAF-12 ag inactive and DAX1 inh-1 inactive.
`Cc1cccc(C)c1NC(=O)CS(=O)CC(=O)NCC1OCCc2ccccc21` (stereo not given) gave hcDAF12 agonist inactive, ssDAF-12 act inactive, hgDAF-12 ag inactive, AHR act inactive, DAX1 inh-1 inactive and DAX1 inh-2 inactive.
Screening COc1cccc(CNC(=O)[C@H]2CCCN2C(=O)[C@H]2CCCN2C(=O)c2ccccc2C(F)(F)F)c1 returned hcDAF12 agonist inactive, ssDAF-12 act inactive, hgDAF-12 ag inactive and DAX1 inh-1 inactive.
Cc1ccc(C(=O)Nc2cccnc2Cl)cc1Cl was read as hcDAF12 agonist 8.0, ssDAF-12 act inactive, hgDAF-12 ag inactive, AHR act inactive, DAX1 inh-1 inactive, DAX1 inh-2 6.0, LXRb hcDAF ctr inactive and hcDAF12 ag inactive.
